PPC-1+TRAIL kill: compounds killing PPC-1 cancer cells with TRAIL present (potentiator screen, no TRAIL-free arm); AID 1443; cell killing (% activity), % at 4 µM or 5 µM; PPC-1 cells + TRAIL, ATPLite viability luminescence; 220,000 tested, 0.41% active;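 active = cell killing above 50% in the first pass at 4 µM, then a duplicate retest at 5 µM averaging 50% or more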;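 note: plate controls were cells with TRAIL plus DMSO for no effect and medium-only wells lacking cells for full effect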
SENP6 inh: inhibitors of human SENP6 protease; Q9GZR1; Recombinant SENP6 catalytic domain, aminoluciferin luminescence; inhibition, % at 10 µM; 330,000 tested, 1.8% active; AID 2599;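 active = inhibition above about 50% at the single tested dose, limit read from the data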;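 note: plate controls were DMSO wells with enzyme for no effect and DMSO wells lacking enzyme for full effect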
SENP7 block: blocks the human protease SENP7; inhibition, % at 5 µM; 330,000 tested, 1.5% active; Q9BQF6; AID 434973; recombinant SENP7, Z-RLRGG-aminoluciferin luminescence, 40 min;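 active = inhibition above about 50% at the single test dose, limit read from the data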;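 note: plate controls were DMSO with enzyme for no effect and no enzyme buffer wells for full effect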
Target sequence (Q9BQF6 706-1050 limits assumed): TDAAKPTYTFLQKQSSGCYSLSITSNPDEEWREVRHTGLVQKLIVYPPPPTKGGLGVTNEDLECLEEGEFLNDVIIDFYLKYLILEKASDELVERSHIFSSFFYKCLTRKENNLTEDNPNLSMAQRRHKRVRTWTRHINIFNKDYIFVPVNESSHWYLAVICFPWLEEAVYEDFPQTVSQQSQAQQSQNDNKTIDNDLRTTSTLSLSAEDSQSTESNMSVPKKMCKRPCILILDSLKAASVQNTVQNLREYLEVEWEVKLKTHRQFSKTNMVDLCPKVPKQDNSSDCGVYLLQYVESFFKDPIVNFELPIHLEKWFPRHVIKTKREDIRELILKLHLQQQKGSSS
TRAIL sens C8: caspase-8 TRAIL sensitization; NB7+C8 cells + TRAIL, ATPlite viability luminescence; inhibition (viability loss, TRAIL sensitization), % at 10 µM; 360,000 tested, 1% active;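 active = compounds causing at least 50% loss of cell viability in the single-dose screen, relative to plate controls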
SENP8 block-1: blocks human SENP8 cleavage of Nedd8 substrate; recombinant SENP8, Nedd8 substrate fluorescence; inhibition, % at 20 µM; 360,000 tested, 0.64% active; in the data active = inhibition mostly above about 40%, no sharp cut-off; inactive = mostly below about 27%
Target sequence (Q96LD8 whole entry, looked up): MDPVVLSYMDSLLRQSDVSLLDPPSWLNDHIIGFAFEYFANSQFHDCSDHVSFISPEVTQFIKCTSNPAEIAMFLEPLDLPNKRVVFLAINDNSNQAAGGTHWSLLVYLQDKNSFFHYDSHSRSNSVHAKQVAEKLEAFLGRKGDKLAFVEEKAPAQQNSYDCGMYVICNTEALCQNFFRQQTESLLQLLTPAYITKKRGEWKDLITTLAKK
SENP8 block-2: blocks the human protease SENP8; 330,000 tested, 1.2% active; purified SENP8, Z-RLRGG-aminoluciferin cleavage, luminescence; Q96LD8; inhibition, % at 10 µM; AID 2540; in the data active = inhibition above about 50%
* = called active by the depositor. Shown are actives, neighbours in structure and some others; about 3% of the full set was active somewhere.

Screening Cc1nc(CSc2nnc(C)s2)cs1 returned PPC-1+TRAIL kill 87.3*, SENP6 inh -6.8, SENP7 block -8.3, TRAIL sens C8 2.7, SENP8 block-1 3.2 and SENP8 block-2 -1.4.
Screening O=S(=O)(Nc1ncccn1)c1ccc(NC(=S)Nc2ccc(Cl)cc2)cc1 returned PPC-1+TRAIL kill 1.7, SENP6 inh 70.1*, SENP7 block -0.1, TRAIL sens C8 2.3, SENP8 block-1 39.2 and SENP8 block-2 -1.6.
For O=C(Oc1c(CN2CCOCC2)cc(Cl)c2cccnc12)c1cccs1 the results were PPC-1+TRAIL kill 25.3, SENP6 inh 11.6, SENP7 block 9.0, TRAIL sens C8 52.4*, SENP8 block-1 10.3 and SENP8 block-2 -5.4.
For CC1(C)CC(Cc2ccc(C(F)(F)F)cn2)N(C(=O)OC(C)(C)C)C1 (configuration not stated) the results were TRAIL sens C8 -2.1 and SENP8 block-1 10.6.
For Cc1cc2nc(N3C(=O)CNC3=S)sc2cc1C the results were PPC-1+TRAIL kill 48.3, SENP6 inh 95.1*, SENP7 block 95.6*, TRAIL sens C8 57.3*, SENP8 block-1 -7.9 and SENP8 block-2 95.0*.
`Cn1c(COc2ccc([N+](=O)[O-])cc2)nnc1SCC(=O)NCC1CCCO1` (configuration not stated) gave SENP6 inh -19.3, SENP7 block -5.1, TRAIL sens C8 11.5, SENP8 block-1 14.0 and SENP8 block-2 6.2.
For CC(C)(C)c1ccc(-c2cn(-c3ccc(Br)cc3)c3[n+]2CCCS3)cc1 the results were PPC-1+TRAIL kill 49.1, TRAIL sens C8 55.1* and SENP8 block-1 15.4.
Screening NC(=O)c1ccc(F)cc1 returned SENP6 inh -26.5, SENP7 block -8.1, TRAIL sens C8 5.2, SENP8 block-1 5.7 and SENP8 block-2 -3.5.
`Cc1cccc(NS(=O)(=O)c2ccc3c(c2)Cc2cc(S(=O)(=O)Nc4cccc(C)c4C)ccc2-3)c1C` gave PPC-1+TRAIL kill 8.1, TRAIL sens C8 59.5* and SENP8 block-1 11.5.
COc1ccc(CC(N)c2csc(NC(=O)Nc3cccc(C(F)(F)F)c3)n2)cc1 (configuration not stated) was read as TRAIL sens C8 70.2* and SENP8 block-1 15.1.
Screening Nc1c(N(C(=O)Nc2ccc(Cl)c(Cl)c2)C2CCCC2)c(=O)[nH]c(=O)n1Cc1ccccc1 returned PPC-1+TRAIL kill 0.6, SENP6 inh -14.2, SENP7 block 1.8, TRAIL sens C8 62.9*, SENP8 block-1 3.5 and SENP8 block-2 -5.3.
Screening O=C(c1cnn(-c2ccccc2)c1)c1ccccc1O returned PPC-1+TRAIL kill 14.0, SENP6 inh 85.1*, SENP7 block 87.5*, TRAIL sens C8 27.4, SENP8 block-1 6.8 and SENP8 block-2 80.8*.
`Cc1cc(N2CCN(c3ccccc3)CC2)n2ncnc2n1` gave PPC-1+TRAIL kill 6.3, SENP6 inh 17.8, SENP7 block 2.1, TRAIL sens C8 -12.7, SENP8 block-1 12.7 and SENP8 block-2 9.4.
For OCCC1CN(Cc2cccn2-c2ncccn2)CCN1CCc1ccccc1 (configuration not stated) the results were PPC-1+TRAIL kill 32.9, SENP6 inh -6.0, SENP7 block 5.0, TRAIL sens C8 7.3, SENP8 block-1 9.4 and SENP8 block-2 4.7.
Screening Cc1[nH]n(-c2ccccc2)c(=O)c1C=Nc1ccc(S(=O)(=O)Nc2nccs2)cc1 returned SENP6 inh 1.6, SENP7 block -2.2, TRAIL sens C8 13.1, SENP8 block-1 43.6* and SENP8 block-2 -4.3.
`Cc1ccc(NC(=S)NNC(=O)Nc2ccccc2)cc1` gave PPC-1+TRAIL kill 12.2, SENP6 inh 52.5*, SENP7 block 47.2, TRAIL sens C8 26.1, SENP8 block-1 12.8 and SENP8 block-2 29.3.
`O=C(NNC(=O)c1cccs1)c1cccc(F)c1` gave SENP6 inh -17.7, SENP7 block 2.9, TRAIL sens C8 12.0, SENP8 block-1 3.4 and SENP8 block-2 -3.0.
COc1ccc(C(=O)/C=C/Nc2ccc(NC(C)=O)cc2)cc1OC was read as PPC-1+TRAIL kill 5.2, SENP6 inh -16.2, SENP7 block 5.3, TRAIL sens C8 4.5, SENP8 block-1 -173.2 and SENP8 block-2 -6.2.
For C/C(=N\NC(=O)c1cccc(N/N=C(\C)c2cc(O)ccc2O)c1)c1cc(O)ccc1O the results were PPC-1+TRAIL kill 20.4, SENP6 inh -6.2, SENP7 block 6.6, TRAIL sens C8 55.4*, SENP8 block-1 24.1 and SENP8 block-2 3.3.
Screening Cc1nc(Nc2ccc(Cl)cc2)c(C#N)c(=O)[nH]1 returned SENP6 inh 19.0, SENP7 block 3.8, TRAIL sens C8 -5.8, SENP8 block-1 -3.0 and SENP8 block-2 3.2.
Screening C#CC(=O)CC1(CN(Cc2ccccc2)C(=O)OC(C)(C)C)CCCCC1 returned TRAIL sens C8 94.3* and SENP8 block-1 3.4.
Screening O=C(Cn1cc([N+](=O)[O-])cn1)NCc1ccccc1 returned SENP6 inh 8.6, SENP7 block 1.0, TRAIL sens C8 -11.3, SENP8 block-1 9.3 and SENP8 block-2 -1.4.
`Cc1occc1-c1nnc(SCC(=O)Nc2ccccn2)o1` gave PPC-1+TRAIL kill 34.2, SENP6 inh -11.4, SENP7 block -3.0, TRAIL sens C8 4.9, SENP8 block-1 14.3 and SENP8 block-2 -4.1.
CN(C)c1ccc(/C=C/C(=O)c2ccc(O)cc2)cc1 was read as TRAIL sens C8 63.0* and SENP8 block-1 -434.2.
For O=C(c1ccco1)[C@@H]1[C@@H]2C(=O)N(c3ccccc3)C(=O)[C@@H]2C2c3ccccc3C=CN21 (some centres not stated) the results were PPC-1+TRAIL kill 19.6, SENP6 inh 87.0*, SENP7 block 7.1, TRAIL sens C8 22.5, SENP8 block-1 -1.7 and SENP8 block-2 63.8*.
`CC(=O)Nc1cccc(-c2csc(Nc3ncccn3)n2)c1` gave PPC-1+TRAIL kill 39.9.
For COc1ccc2oc(=O)c(-c3nnc(N)s3)cc2c1 the results were PPC-1+TRAIL kill 6.2, SENP6 inh 4.6, SENP7 block 16.1, TRAIL sens C8 -2.1, SENP8 block-1 -414.7 and SENP8 block-2 -0.6.
Screening CCOC(=O)c1c(C)[nH]c(N=Nc2ccccc2)c1C returned PPC-1+TRAIL kill 3.5, SENP6 inh 14.5, SENP7 block 9.1, TRAIL sens C8 -14.6, SENP8 block-1 44.2* and SENP8 block-2 11.3.
For COC(=O)c1ccccc1S(=O)(=O)N1CCC(C(=O)NCCC2=CCCCC2)CC1 the results were SENP6 inh -8.9, SENP7 block 3.0, TRAIL sens C8 13.4, SENP8 block-1 15.0 and SENP8 block-2 -1.3.
Cc1ccc(/C(N)=N/OC(=O)CCc2ccccc2)cc1 was read as PPC-1+TRAIL kill 10.8, SENP6 inh -10.5, SENP7 block -4.4, TRAIL sens C8 9.1, SENP8 block-1 15.9 and SENP8 block-2 -7.1.
